Calls of active or inactive are those of the source. How the calls were made is not given here.
These compounds were tested against Protein kinase 7 (PK7), Plasmodium falciparum 3D7 (PF3D7_0213400) (UniProt Q7YTF7) (assay: inhibition of Plasmodium PK7 catalytic activity – biochemical, TCAMS antimalarial set, Kinase-Glo luminescence (AID 1159587)). Details: recombinant PfPK7, Kinase-Glo ATP depletion luminescence.
Protein kinase 7 (PK7), Plasmodium falciparum 3D7 (PF3D7_0213400), sequence (Q7YTF7 1-343): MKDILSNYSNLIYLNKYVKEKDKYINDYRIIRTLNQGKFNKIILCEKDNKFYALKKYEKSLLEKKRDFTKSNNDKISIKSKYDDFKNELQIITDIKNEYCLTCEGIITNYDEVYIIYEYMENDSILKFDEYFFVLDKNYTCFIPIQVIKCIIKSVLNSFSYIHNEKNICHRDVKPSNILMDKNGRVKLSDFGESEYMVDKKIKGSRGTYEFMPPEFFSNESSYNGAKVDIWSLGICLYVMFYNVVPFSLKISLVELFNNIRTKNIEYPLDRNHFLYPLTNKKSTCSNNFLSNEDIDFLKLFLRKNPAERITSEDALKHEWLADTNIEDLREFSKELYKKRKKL

outcome, inactive:
Cn1c2c(c3ccccc31)CN(CCC1(c3ccc(Cl)c(Cl)c3)CN(C(=O)Cc3ccccc3)CCO1)CC2 (centres undefined)
O=C(NCc1ccc(F)cc1)Nc1ccc(-c2cccc(-c3nc4ccc(F)cc4[nH]3)c2)cc1
COc1ccc(/C=C/C(=O)N2CCc3cc4nccc(N5CCN6CCC[C@H]6C5)c4cc32)cc1
CS(=O)(=O)Nc1cccc(-c2cnc3[nH]cc(-c4cc(N)cc(C(=O)O)c4)c3c2)c1
CCN(CC)CCN(Cc1ccc(-c2ccc(C(F)(F)F)cc2)cc1)C(=O)Cn1c(CCc2ccc(F)c(F)c2F)nc(=O)c2cccnc21
Cc1cc(N2CCOCC2)nc2ccc(NC(=O)c3ccc(Cl)c([N+](=O)[O-])c3)cc12
CCOc1cccc(C(=O)Nc2ccc(-c3nc4ccccc4[nH]3)cc2)c1
O=C(NCCCCN1CCC(c2ccc([N+](=O)[O-])cc2)CC1)c1ccc(NC(=O)c2ccc(Cl)cc2)cc1
O=C(Nc1cccc(-c2ccc(CN3CCNCC3)cc2)c1)c1cccc(Cl)c1
Cc1cc(N(C)C)nc(Nc2ccc(NC(=O)C(C)Oc3ccccc3)cc2)n1 (centres undefined)
CCN(CC)CCN(Cc1ccc(-c2ccc(C(F)(F)F)cc2)cc1)C(=O)Cn1c(CCc2ccc(F)cc2)nc(=O)c2sccc21
Cc1ncc([N+](=O)[O-])n1CCOC(=O)NC(NCC1COc2ccccc2O1)C(Cl)(Cl)Cl (centres undefined)
COC(=O)c1ccc(CN2CCC(N(Cc3cccc(Oc4ccccc4)c3)S(=O)(=O)c3ccc(NC(C)=O)cc3)CC2)cc1
COc1ccc(CN2CCC(N3CC(c4ccccc4)(c4ccccc4)OCC3=O)C2)c(O)c1 (centres undefined)
CC(C)Oc1ccc(C=CC(=O)Nc2noc3ccccc23)cc1
N#Cc1ccc(Cn2ccc3c4c(N)nc(N)nc4ccc32)cc1
CC(=O)c1cccc(Nc2nc3c(C#N)c(OCc4cc(Cl)cc(Cl)c4)ccc3[nH]2)c1
CCN(CC)CCCN(Cc1ccc(-c2ccc(C(F)(F)F)cc2)cc1)C(=O)Cn1c(SCc2cccc(F)c2F)cc(=O)c2ccccc21
Cc1[nH]c(C)c(-c2ccc(OCCOc3ccc(C(F)(F)F)cn3)cc2)c(=O)c1Br
CC(C)CCOc1ccc(NC(=O)c2cccs2)cc1
CCN1CCN(c2ccc(Nc3ccnc4ccc(Br)cc34)cc2)CC1
CC1(C)N=C(NC(=O)Nc2ccc([N+](=O)[O-])cc2)N=C(N)N1OCc1cccc2ccccc12
CC(O)C1CCCCN1C(=O)c1cccc(-c2cccc(-c3nc4ccc(F)cc4[nH]3)c2)c1 (centres undefined)
COc1cccc(-c2cccc(-c3ccc(NC(=O)c4ccc([N+](=O)[O-])o4)cc3)n2)c1
N#Cc1ccc2c(c1)CN(C1CCC(NC(=O)c3cc(-c4ccc(Cl)cc4)cs3)CC1)CCC2 (centres undefined)
CCOc1ccc2nc3cc(NC(=O)c4ccco4)ccc3c(N)c2c1
COc1ccc2ncc(F)c([C@@H](O)CN3CCC(NCc4cc5c(cn4)OCS5)CC3)c2c1
FC(F)(F)c1ccc2nccc(NCc3ccccc3)c2c1
COc1ccc(CN2CCCN(Cc3cccc(C(=O)Nc4ccc(C(C)(C)C)cc4)c3)CC2)cc1
CCc1ccc(C(=O)NC(=O)c2ccccc2O)cc1
COc1ccc(N2CCN(CCCNC(=O)c3ccc(NC(=O)c4cc(Cl)cc(Cl)c4)cc3)CC2)c(OC)c1
CCCC(=O)Nc1ccc(OCCCN(Cc2ccccc2F)c2ccc(C#N)c(C(F)(F)F)c2)cc1
CN(C)c1ccc(C2c3nc[nH]c3CCN2C(=O)Nc2cccc([N+](=O)[O-])c2)cc1 (centres undefined)
COc1cccc(NC(=O)Nc2ccc(Nc3nc(C)cc(N(C)C)n3)cc2)c1
CCn1ncc2c(N3CCCC3=O)cc(C(=O)N[C@@H](Cc3ccccc3)[C@H](O)CNC(C)(C)c3cccc(C(F)(F)F)c3)cc21
Fc1cccc(COc2ccc(-n3ccc4c(NCCCn5ccnc5)ncnc43)cc2Cl)n1
N#Cc1cccc(C(=O)NC2CCN(CCCCCNC(=O)/C=C/c3ccc(Cl)c(Cl)c3)CC2)c1
Cc1[nH]c(C)c(-c2ccc(C(=O)c3ccc(Cl)cc3)cc2)c(=O)c1Cl
Fc1ccc(-c2nc(NCc3cccc(C(F)(F)F)c3)nn2-c2cccc(C(F)(F)F)c2)cc1C(F)(F)F

Reference: PubChem BioAssay
